The source of these data is PubChem BioAssay (NCATS).

“And” between values parts separate entries of the source, which are not always exact repeats. Identical values can stand only once. Inconclusive results are not listed. Values without a mark were called inactive. The source made the active and inactive calls. The call rests on the fitted dose curve; in most records, active means well fitted inhibition curve with a large enough effect; inconclusive means small, poorly fitted or top-dose-only effect; inactive means flat fitted curve, though single readings scatter.

For experiment [1], the system named is HEK293. As to the kind of experiment: Cytotoxic Profiling of Annotated Libraries Using Quantitative High-Throughput Screening (AID 1296008). The settings on record: Five cell lines viability, CellTiter-Glo ATP luminescence, 48-72 h; max response: stronger effect = lower value. A digest of the protocol: (§1)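 Cells exposed to compounds for 48 or 72 hr at 37 degrees Celsius. Viability read as ATP-coupled luminescence with CellTiter-Glo after 10 min at room temperature.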

In experiment [2] the test system is HaCat. Described as above. The settings on record: Five cell lines viability, CellTiter-Glo ATP luminescence, 48-72 h; max response: stronger effect = lower value. A digest of the protocol: as §1
For experiment [3], the system named is NIH3T3. Described as above. The settings on record: Five cell lines viability, CellTiter-Glo ATP luminescence, 48-72 h; max response: stronger effect = lower value. In outline: as §1
Experiment [4] concerns MCC-13. As to the kind of experiment: qHTS assay to identify novel small-molecules to repurpose for Merkel cell carcinoma treatment (AID 1296009). Particulars: MCC and control cell lines, CellTiter-Glo viability, 72 h; series mostly up to 46 µM. A digest of the protocol: (§2)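 Cells were treated for 72 hr at 37 degree celsius with compounds in 8- or 11-point dose response. Viability was read by CellTiter-Glo luminescence, normalized to no-cell (cytotoxicity) and DMSO controls.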

For experiment [5], the system named is MCC-26. The experiment is described as above. Particulars: MCC and control cell lines, CellTiter-Glo viability, 72 h; series mostly up to 46 µM. A digest of the protocol:
as §2

For experiment [6], the system named is MKL-2. The description is as above. The settings on record: MCC and control cell lines, CellTiter-Glo viability, 72 h; series mostly up to 46 µM. In outline: as §2
Experiment [7] deals with KB-3-1. As to the kind of experiment: Cytotoxic Profiling of Annotated Libraries Using Quantitative High-Throughput Screening (AID 1296008). Particulars: Five cell lines viability, CellTiter-Glo ATP luminescence, 48-72 h; max response: stronger effect = lower value. A digest of the protocol: as §1
In experiment [8] the test system is MKL-1. As to the kind of experiment: qHTS assay to identify novel small-molecules to repurpose for Merkel cell carcinoma treatment (AID 1296009). Particulars: MCC and control cell lines, CellTiter-Glo viability, 72 h; series mostly up to 46 µM. A digest of the protocol:
as §2

Experiment [9] deals with HEK293T. The experiment is described as above. The settings on record: MCC and control cell lines, CellTiter-Glo viability, 72 h; at 44.8 µM (top of the series) unless noted. In outline:
as §2

Experiment [10] relates to HACAT. Described as above. Particulars: MCC and control cell lines, CellTiter-Glo viability, 72 h; at 44.8 µM (top of the series) unless noted. In outline: as §2
Further: nearly all actives have a fitted effect of over 60% in size.
On the % scale 0 is the no-effect control and ±100 the full control effect; potency means the concentration at half of the fitted maximal effect.

On to `Cc1ccc(=O)n(-c2ccccc2)c1`, for which the max response in [1] is 4.05%; in [2] it was 3.39%; in experiment [3], -3.29%. In addition, the Potency entry in experiment [4], in experiment [5] and in experiment [6] was “inactive” throughout.

Regarding `CC(C)COCC(CN(Cc1ccccc1)c1ccccc1)N1CCCC1` (stereo not drawn), the Potency in [1] was 18.8 µM (active); in experiment [3], 26.6 µM (active). In addition, the max response in experiment [7] is -4.17%.

For the compound `O=C(O)CN(CCOCCOCCN(CC(=O)O)CC(=O)O)CC(=O)O`, the max response was 0.265% in experiment [1], 4.17% in experiment [2] and -0.882% in experiment [3]. The activity change, negative = cytotoxicity was -0.433% [at 0.597 µM] in experiment [4], 19.1% [at 0.597 µM] in experiment [5], 14.4% [at 0.597 µM] in experiment [8] and 9.35% [at 0.597 µM] in [6].

Turning to `Cc1ccc(/C(=C\CN2CCCC2)c2ccccn2)cc1`, the max response in experiment [1] was -16.2%; in experiment [2], -3.07%; in experiment [3] it was 1.95%. For the same compound, the Potency entry in [4], in experiment [5] and in experiment [6] was “inactive” throughout.

Consider `CN1C[C@H](C(=O)N[C@]2(C)O[C@@]3(O)[C@@H]4CCCN4C(=O)[C@H](Cc4ccccc4)N3C2=O)C[C@@H]2c3cccc4[nH]cc(c34)C[C@H]21`, for which the Potency in experiment [1] is 10.6 µM (active). Moreover, the max response in [2] was -5.88%; in experiment [7] it was 0.239%. Further, the Potency entry in experiment [4], in experiment [5] and in experiment [6] was “inactive” throughout.

With `C[C@H](CS)C(=O)N1CCC[C@H]1C(=O)O`, the max response in [1] was -1.78%; in experiment [2], 2.06%; in [3], -6.68%. Moreover, the Potency entry in experiment [4], in experiment [5], in experiment [8] and in experiment [6] was “inactive” throughout.

`CC(C)(C)NCC(O)c1cc(O)cc(O)c1` (stereo not drawn): the max response in experiment [1] is -2.84%; in experiment [2], 4.23%; in [7], -2.33%; in experiment [3] it was 3.49%. The Potency entry in experiment [4], in [5] and in experiment [6] was “inactive” each time.

As for `NS(=O)(=O)c1cc2c(cc1Cl)NC(C1CC3C=CC1C3)NS2(=O)=O` (stereo not drawn), the compound was classed as inactive in experiment [1] and in experiment [9]. In [7], the max response is -20.4%. Also, the Potency entry in experiment [4], in [5], in experiment [8] and in experiment [6] was “inactive” in each case.

Regarding `CN1CCN(C2=Nc3ccccc3Oc3ccc(Cl)cc32)CC1`, the results for the max response in experiment [2], in experiment [7] and in [3] were -5.97%, 6.07% and -11%, respectively. Moreover, the Potency result in [4], in experiment [5] and in experiment [8] was “inactive” each time.

For `CC(C)(C)c1ccc(C(=O)CCCN2CCC(OC(c3ccccc3)c3ccccc3)CC2)cc1`, the Potency in experiment [1] was 8.41 µM (active); in experiment [6], 7.5 µM (active).

With `CN(C)[C@@H]1C(=O)C(C(N)=O)=C(O)[C@@]2(O)C(=O)C3=C(O)c4c(O)ccc(Cl)c4[C@@H](O)[C@H]3C[C@@H]12`, the call in experiment [2], in [3] and in experiment [10] was inactive. Further, the max response in experiment [7] is -3.68%. Besides, the Potency entry in [4], in [5], in experiment [8] and in experiment [6] was “inactive” each time.

In the case of `CCc1c(C)[nH]c2c1C(=O)C(CN1CCOCC1)CC2` (stereo not drawn), in experiment [1], the max response was -11.2%. In addition, in experiment [3], the result was inactive. For the same compound, the Potency result in [4] and in experiment [5] was “inactive” each time. Besides, the Potency in experiment [6] is 9.44 µM (active).

As for `C[C@@H](O)[C@H]1C(=O)N2C(C(=O)O)=C(SCCN=CN)C[C@H]12`, the max response in [1] is -4.83%; in [3], -19.7%. Moreover, the Potency entry in experiment [4], in experiment [5] and in [6] was “inactive” throughout.

On to `c1cnc(N2CCN(Cc3ccc4c(c3)OCO4)CC2)nc1`, for which the result in experiment [2] and in [10] was inactive. Besides, the max response in [7] is -6.36%; in experiment [3], -2.83%. The Potency entry in experiment [4], in experiment [5], in [8] and in experiment [6] was “inactive” throughout.

In the case of `O=c1[nH]c(=O)n([C@H]2C[C@H](O)[C@@H](CO)O2)cc1Br`, the max response in experiment [2] is 2.47%; in [7], 2.61%; in experiment [3], 1.37%. The Potency result in [4], in experiment [5] and in [6] was “inactive” throughout.

`COC(=O)C1=C(C)NC(C)=C(C(=O)OC(C)(C)CN(C)CCC(c2ccccc2)c2ccccc2)C1c1cccc([N+](=O)[O-])c1` (stereo not drawn): the figures for the Potency in experiment [1] and in experiment [8] were 10.6 µM (active) and 23.7 µM (active), respectively. Also, the Potency result in experiment [5] was “inactive”.

`Cc1nc2sccn2c(=O)c1CCN1CCC(=C(c2ccc(F)cc2)c2ccc(F)cc2)CC1`: the results for the max response in experiment [2], in experiment [7] and in [3] were -3.76%, -12.7% and -6.97%, respectively. Besides, the Potency result in experiment [4] and in [5] was “inactive” throughout.

For `CCNC(=O)N1CCN(CCCC(c2ccc(F)cc2)c2ccc(F)cc2)CC1`, the result in [2] and in [10] was inactive. The max response in [7] is -7.16%; in [3] it was -3.38%. For the same compound, the Potency entry in [4], in experiment [5] and in [8] was “inactive” throughout.

Turning to `CCO/C([O-])=N/c1c[n+](N2CCOCC2)no1`, the max response in experiment [1] is -1.87%; in [7], -5.15%; in experiment [3] it was -0.944%. Moreover, the Potency entry in [4], in [5], in experiment [8] and in experiment [6] was “inactive” in each case.

In the case of `COc1ccc(CCN(C)CCCC(C#N)(c2cc(OC)c(OC)c(OC)c2)C(C)C)cc1OC` (stereo not drawn), the outcome in [2] and in [10] was inactive. The values for the max response in experiment [7] and in experiment [3] were -0.362% and 0.424%, respectively. Also, the Potency result in experiment [4], in experiment [5], in experiment [8] and in experiment [6] was “inactive” each time.

Consider `CN(C)CC/C=C1\c2ccccc2COc2ccccc21`, for which the compound was called inactive in [2] and in experiment [10]. Moreover, the max response was 4.58% in experiment [7] and 0.829% in experiment [3]. Besides, the Potency result in experiment [4], in experiment [5] and in experiment [8] was “inactive” throughout.

Turning to `C=CCc1ccccc1OCC(O)CNC(C)C` (stereo not drawn), the max response in experiment [2] was 4.41%; in [7], 2.54%; in [3], -0.59%. Moreover, the Potency entry in [4], in [5], in experiment [8] and in experiment [6] was “inactive” in each case.

Regarding `CCOC(=O)C1=C(C)NC(C)=C(C(=O)OC)C1c1cccc([N+](=O)[O-])c1` (stereo not drawn), the compound was called inactive in experiment [2] and in experiment [10]. In addition, the max response is -12.8% in experiment [7] and -0.464% in experiment [3]. The Potency entry in experiment [4], in [5], in experiment [8] and in [6] was “inactive” in each case.

For the compound `CCC(=O)c1ccc2c(c1)N(CCCN(C)C)c1ccccc1S2`, the compound was classed as inactive in [2] and in experiment [10]. In addition, the max response is -0.0737% in experiment [7] and -21.3% in experiment [3]. For the same compound, the Potency entry in experiment [4] and in experiment [5] was “inactive” each time.

As to `CCCCOCCOCCOCc1cc2c(cc1CCC)OCO2`, the max response in experiment [2] was 2.25% and -5.48%; in [7], -1.58% and -16.8%; in experiment [3], -13.2% and 0.929%. Further, the Potency result in experiment [4], in experiment [5], in [8] and in experiment [6] was “inactive” throughout.

For `COC(=O)C1=C(C)NC(C)=C(C(=O)OCCN(C)Cc2ccccc2)C1c1cccc([N+](=O)[O-])c1` (stereo not drawn), the Potency was 11.9 µM (active) in experiment [1] and 26.6 µM (active) in experiment [3].

`N[C@@H](COP(=O)(O)O)C(=O)O`: the max response in [1] was -2.26%; in experiment [7], -0.563%; in [3], -2.11%. Also, the Potency entry in experiment [4], in [5], in experiment [8] and in experiment [6] was “inactive” each time.
